Results filed as inconclusive are left out. Where a call stands in place of a potency, no number is given. A number with no mark means an inactive call. Activity calls are given as the source filed them. Calls follow the shape of the full dose curve.
Assay: p53 small molecule agonists, cell-based qHTS assay with human liver microsomes (AID 1963577);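 also: p53 response element beta-lactamase reporter cells with liver microsomes plus NADPH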
Settings: HCT-116 p53RE-bla with human liver microsomes, ratio, 16 h; series mostly up to 66 µM
Method in brief: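 HLM-supplemented p53RE-bla reporter assay: 16 h compound exposure at 37 C, microsomes and NADPH each 0.5 mg/mL final, read by fluorescence intensity.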

Q: Which Potency does the source give for `Nc1nc(=O)n([C@@H]2O[C@H](CO)[C@@H](O)[C@@H]2F)cc1I` here?
A: inactive

Q: With `Cc1cc(C)cc(O)c1` as the compound, how does the Potency read?
A: inactive

Q: With `COc1cc(C(=O)N2CCOCC2)cc(OC)c1OC` as the compound, how does the Potency read?
A: inactive

Q: For `CCCO`, which Potency is on record?
A: inactive

Q: Which Potency does the source give for `CC12CCC(C1)C(C)(C)C2O` (configuration not stated) here?
A: inactive

Q: Which Potency does the source give for `[O]=[Zr]` here?
A: inactive

Q: With `C1CCC(SSC2CCCCC2)CC1` as the compound, how does the Potency read?
A: inactive

Q: With `CCCC[C@H]1CN(CC2CCOCC2)C(=O)OC12CCN(C1(C)CCN(C(=O)c3c(C)ncnc3C)CC1)CC2` as the compound, how does the Potency read?
A: inactive

Q: Which Potency does the source give for `Cc1ccccc1S(=O)(=O)O` here?
A: inactive

Q: Which Potency does the source give for `NC(=O)c1ccc(N)cc1` here?
A: inactive

Q: Which Potency does the source give for `FC(F)(F)C(Cl)Br` (configuration not stated) here?
A: inactive

Q: For `CCCCCCCCSCCO`, which Potency is on record?
A: inactive

Q: With `Cc1ccccc1C(N)=O` as the compound, how does the Potency read?
A: inactive

Q: Which Potency does the source give for `CC12CC3CC(C)(C1)CC(N)(C3)C2` here?
A: inactive

Q: For `O[C@@H]([C@H](O)[C@H](O)CBr)[C@H](O)CBr`, which Potency is on record?
A: inactive

Q: Which Potency does the source give for `CCOc1ccc(N)c([N+](=O)[O-])c1` here?
A: inactive

Q: Which Potency does the source give for `CC(=O)NCc1c(I)c(NC(C)=O)c(I)c(C(=O)O)c1I` here?
A: inactive

Q: Which Potency does the source give for `Nc1cc([N+](=O)[O-])ccc1Cl` here?
A: inactive

Q: With `Cc1c(C(=O)c2c[nH]n(C)c2=O)ccc(S(C)(=O)=O)c1C1=NOCC1` as the compound, how does the Potency read?
A: inactive

Q: Which Potency does the source give for `CC(C[N+](C)(C)C)OC(N)=O` (configuration not stated) here?
A: inactive

Q: For `O=S(=O)(O)c1ccccc1O`, which Potency is on record?
A: inactive

Q: Which Potency does the source give for `Cc1cccc(N(C)C)c1` here?
A: inactive

Q: For `OCC1CCC(CO)CC1` (configuration not stated), which Potency is on record?
A: inactive

Q: With `C=CCOC(=O)CCCCCC` as the compound, how does the Potency read?
A: inactive

Q: With `CCN(CC)S(=O)(=O)c1ccc(C(=O)O)cc1` as the compound, how does the Potency read?
A: inactive

Q: Which Potency does the source give for `NNS(=O)(=O)c1ccc(Oc2ccc(S(=O)(=O)NN)cc2)cc1` here?
A: inactive

Q: With `O=Cc1ccc(C(=O)O)cc1` as the compound, how does the Potency read?
A: inactive

Q: For `COCCOCCOCCOCCOC`, which Potency is on record?
A: inactive

Q: With `C=C(C)[C@H]1CC=C(C)CC1` as the compound, how does the Potency read?
A: inactive

Q: Which Potency does the source give for `CC(C)C1CCC(O)CC1` (configuration not stated) here?
A: inactive

Q: Which Potency does the source give for `C=CC(C)(CCC=C(C)C)OC(=O)CC` (configuration not stated) here?
A: inactive

Q: Which Potency does the source give for `[O-][n+]1ccc(Cl)cc1` here?
A: inactive

Q: Which Potency does the source give for `CC(C)CCO` here?
A: inactive

Q: Which Potency does the source give for `O=C(O)CCS` here?
A: inactive

Q: Which activation does the source give for `Cc1cc(C)c(N=Nc2c(O)c(S(=O)(=O)O)cc3cc(S(=O)(=O)O)ccc23)cc1C` here?
A: -0.355% [at 5.99 µM]

Q: For `Cc1ccc(Nc2ccc(O)c3c2C(=O)c2ccccc2C3=O)cc1`, which Potency is on record?
A: inactive

Q: With `C1=COCCC1` as the compound, how does the Potency read?
A: inactive

Q: Which Potency does the source give for `NCCNCCN` here?
A: inactive

Q: For `CC(=O)N1C[C@H](O)C[C@H]1C(=O)O`, which Potency is on record?
A: inactive

Assay: p53 small molecule agonists, cell-based qHTS assay with rat liver microsomes (AID 1963578)
Settings: HCT-116 p53RE-bla, beta-lactamase ratio, 16 h; series mostly up to 66 µM
Method in brief: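 Quantitative HTS of the Tox21 10K library: p53RE-bla cells, rat liver microsomes plus NADPH at 0.5 mg/mL final each, 16 h at 37 C, beta-lactamase fluorescence detection.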

Q: With `Nc1nc(=O)n([C@@H]2O[C@H](CO)[C@@H](O)[C@@H]2F)cc1I` as the compound, how does the Potency read?
A: inactive

Q: Which Potency does the source give for `Cc1cc(C)cc(O)c1` here?
A: inactive

Q: Which Potency does the source give for `COc1cc(C(=O)N2CCOCC2)cc(OC)c1OC` here?
A: inactive

Q: With `CCCO` as the compound, how does the Potency read?
A: inactive

Q: Which Potency does the source give for `CC12CCC(C1)C(C)(C)C2O` (configuration not stated) here?
A: inactive

Q: Which Potency does the source give for `[O]=[Zr]` here?
A: inactive

Q: Which Potency does the source give for `C1CCC(SSC2CCCCC2)CC1` here?
A: inactive

Q: Which Potency does the source give for `CCCC[C@H]1CN(CC2CCOCC2)C(=O)OC12CCN(C1(C)CCN(C(=O)c3c(C)ncnc3C)CC1)CC2` here?
A: inactive

Q: For `Cc1ccccc1S(=O)(=O)O`, which Potency is on record?
A: inactive

Q: For `NC(=O)c1ccc(N)cc1`, which Potency is on record?
A: inactive

Q: With `FC(F)(F)C(Cl)Br` (configuration not stated) as the compound, how does the Potency read?
A: inactive

Q: Which Potency does the source give for `CCCCCCCCSCCO` here?
A: inactive

Q: With `Cc1ccccc1C(N)=O` as the compound, how does the Potency read?
A: inactive

Q: With `CC12CC3CC(C)(C1)CC(N)(C3)C2` as the compound, how does the Potency read?
A: inactive

Q: For `O[C@@H]([C@H](O)[C@H](O)CBr)[C@H](O)CBr`, which Potency is on record?
A: inactive

Q: With `CCOc1ccc(N)c([N+](=O)[O-])c1` as the compound, how does the Potency read?
A: inactive

Q: Which Potency does the source give for `CC(=O)NCc1c(I)c(NC(C)=O)c(I)c(C(=O)O)c1I` here?
A: inactive

Q: Which Potency does the source give for `Nc1cc([N+](=O)[O-])ccc1Cl` here?
A: inactive

Q: Which Potency does the source give for `Cc1c(C(=O)c2c[nH]n(C)c2=O)ccc(S(C)(=O)=O)c1C1=NOCC1` here?
A: inactive

Q: Which Potency does the source give for `CC(C[N+](C)(C)C)OC(N)=O` (configuration not stated) here?
A: inactive

Q: With `O=S(=O)(O)c1ccccc1O` as the compound, how does the Potency read?
A: inactive

Q: With `Cc1cccc(N(C)C)c1` as the compound, how does the Potency read?
A: inactive

Q: With `OCC1CCC(CO)CC1` (configuration not stated) as the compound, how does the Potency read?
A: inactive

Q: For `C=CCOC(=O)CCCCCC`, which Potency is on record?
A: inactive

Q: Which Potency does the source give for `CCN(CC)S(=O)(=O)c1ccc(C(=O)O)cc1` here?
A: inactive

Q: Which Potency does the source give for `NNS(=O)(=O)c1ccc(Oc2ccc(S(=O)(=O)NN)cc2)cc1` here?
A: inactive

Q: For `O=Cc1ccc(C(=O)O)cc1`, which Potency is on record?
A: inactive

Q: For `COCCOCCOCCOCCOC`, which Potency is on record?
A: inactive

Q: With `C=C(C)[C@H]1CC=C(C)CC1` as the compound, how does the Potency read?
A: inactive

Q: For `CC(C)C1CCC(O)CC1` (configuration not stated), which Potency is on record?
A: inactive

Q: Which Potency does the source give for `C=CC(C)(CCC=C(C)C)OC(=O)CC` (configuration not stated) here?
A: inactive

Q: For `[O-][n+]1ccc(Cl)cc1`, which Potency is on record?
A: inactive

Q: For `CC(C)CCO`, which Potency is on record?
A: inactive

Q: For `O=C(O)CCS`, which Potency is on record?
A: inactive

Q: Which activation does the source give for `Cc1cc(C)c(N=Nc2c(O)c(S(=O)(=O)O)cc3cc(S(=O)(=O)O)ccc23)cc1C` here?
A: 0.887% [at 5.99 µM]

Q: Which Potency does the source give for `Cc1ccc(Nc2ccc(O)c3c2C(=O)c2ccccc2C3=O)cc1` here?
A: inactive

Q: For `C1=COCCC1`, which Potency is on record?
A: inactive

Q: With `NCCNCCN` as the compound, how does the Potency read?
A: inactive

Q: Which Potency does the source give for `CC(=O)N1C[C@H](O)C[C@H]1C(=O)O` here?
A: inactive

Assay: p53 small molecule agonists, cell-based qHTS assay with human liver microsomes: qHTS cell viability counter screen (AID 1963579); also: nearly all actives have a fitted effect of over 45% in size
Settings: p53RE-bla HCT-116 viability, ATP luminescence, 16 h, HLM; series mostly up to 66 µM
Method in brief: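 Viability of p53RE-bla cells is measured as CellTiter-Glo luminescence following a 16 h, 37 C incubation with compound, liver microsomes from human donors and NADPH.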

Q: Which Potency does the source give for `Nc1nc(=O)n([C@@H]2O[C@H](CO)[C@@H](O)[C@@H]2F)cc1I` here?
A: inactive

Q: For `Cc1cc(C)cc(O)c1`, which Potency is on record?
A: inactive

Q: For `COc1cc(C(=O)N2CCOCC2)cc(OC)c1OC`, which Potency is on record?
A: inactive

Q: For `CCCO`, which Potency is on record?
A: inactive

Q: With `CC12CCC(C1)C(C)(C)C2O` (configuration not stated) as the compound, how does the Potency read?
A: inactive

Q: For `[O]=[Zr]`, which Potency is on record?
A: inactive

Q: Which Potency does the source give for `C1CCC(SSC2CCCCC2)CC1` here?
A: inactive

Q: For `CCCC[C@H]1CN(CC2CCOCC2)C(=O)OC12CCN(C1(C)CCN(C(=O)c3c(C)ncnc3C)CC1)CC2`, which Potency is on record?
A: inactive

Q: For `Cc1ccccc1S(=O)(=O)O`, which Potency is on record?
A: inactive

Q: Which Potency does the source give for `NC(=O)c1ccc(N)cc1` here?
A: inactive

Q: With `FC(F)(F)C(Cl)Br` (configuration not stated) as the compound, how does the Potency read?
A: inactive

Q: Which Potency does the source give for `CCCCCCCCSCCO` here?
A: inactive

Q: For `Cc1ccccc1C(N)=O`, which Potency is on record?
A: inactive

Q: Which Potency does the source give for `CC12CC3CC(C)(C1)CC(N)(C3)C2` here?
A: inactive

Q: Which Potency does the source give for `O[C@@H]([C@H](O)[C@H](O)CBr)[C@H](O)CBr` here?
A: inactive

Q: Which Potency does the source give for `CCOc1ccc(N)c([N+](=O)[O-])c1` here?
A: inactive

Q: For `CC(=O)NCc1c(I)c(NC(C)=O)c(I)c(C(=O)O)c1I`, which Potency is on record?
A: inactive

Q: With `Nc1cc([N+](=O)[O-])ccc1Cl` as the compound, how does the Potency read?
A: inactive

Q: Which Potency does the source give for `Cc1c(C(=O)c2c[nH]n(C)c2=O)ccc(S(C)(=O)=O)c1C1=NOCC1` here?
A: inactive

Q: With `CC(C[N+](C)(C)C)OC(N)=O` (configuration not stated) as the compound, how does the Potency read?
A: inactive

Q: Which Potency does the source give for `O=S(=O)(O)c1ccccc1O` here?
A: inactive

Q: For `Cc1cccc(N(C)C)c1`, which Potency is on record?
A: inactive

Q: With `OCC1CCC(CO)CC1` (configuration not stated) as the compound, how does the Potency read?
A: inactive

Q: Which Potency does the source give for `C=CCOC(=O)CCCCCC` here?
A: inactive

Q: Which Potency does the source give for `CCN(CC)S(=O)(=O)c1ccc(C(=O)O)cc1` here?
A: inactive

Q: For `NNS(=O)(=O)c1ccc(Oc2ccc(S(=O)(=O)NN)cc2)cc1`, which Potency is on record?
A: inactive

Q: With `O=Cc1ccc(C(=O)O)cc1` as the compound, how does the Potency read?
A: inactive

Q: For `COCCOCCOCCOCCOC`, which Potency is on record?
A: inactive

Q: For `C=C(C)[C@H]1CC=C(C)CC1`, which Potency is on record?
A: inactive

Q: With `CC(C)C1CCC(O)CC1` (configuration not stated) as the compound, how does the Potency read?
A: inactive

Q: With `C=CC(C)(CCC=C(C)C)OC(=O)CC` (configuration not stated) as the compound, how does the Potency read?
A: inactive

Q: Which Potency does the source give for `[O-][n+]1ccc(Cl)cc1` here?
A: inactive

Q: With `CC(C)CCO` as the compound, how does the Potency read?
A: inactive

Q: With `O=C(O)CCS` as the compound, how does the Potency read?
A: inactive

Q: For `Cc1cc(C)c(N=Nc2c(O)c(S(=O)(=O)O)cc3cc(S(=O)(=O)O)ccc23)cc1C`, which activity change, negative = cytotoxicity is on record?
A: 0.236% [at 5.99 µM]

Q: Which Potency does the source give for `Cc1ccc(Nc2ccc(O)c3c2C(=O)c2ccccc2C3=O)cc1` here?
A: inactive

Q: With `C1=COCCC1` as the compound, how does the Potency read?
A: inactive

Q: Which Potency does the source give for `NCCNCCN` here?
A: inactive

Q: For `CC(=O)N1C[C@H](O)C[C@H]1C(=O)O`, which Potency is on record?
A: inactive
